Records with an inconclusive call do not appear. A number with no mark means an inactive call. The call rests on the fitted dose curve; in most records, active means well fitted cell-killing curve with a large enough effect in the repeat runs; inconclusive means weak or mixed curves; inactive means flat fitted curve, though single readings scatter.
assay: qHTS assay to identify small molecule antagonists of the TGF-beta/Smad signaling pathway - cell viability counter screen (AID 1346824); conditions: SBE-bla HEK293T viability, CellTiter-Glo luminescence; series mostly up to 76.8 µM; viability change, negative = cytotoxic: at the top concentration; further: nearly all actives have a fitted effect of over 50% in size
Excerpt: U.S. Tox21 Program National Center for Advancing Translational Sciences [NCATS] NIH Chemical Genomics Center [NCGC] U.S. Environmental Protection Agency [EPA] National Institutes of Environmental Health Sciences [NIEHS] National Toxicology Program [NTP] U.S. Food and Drug Administration [FDA] Tox21 Assay Overview: Transforming growth factor beta (TGF-beta) superfamily consists of a large number of structurally related dimeric proteins that act as hormones or local mediators in regulating a wide range of biological functions. This superfamily includes TGF-betas themselves, the bone morphogenetic proteins (BMPs) and the activins. These ligands induce oligomerization of serine/threonine receptor kinases and phosphorylate the cytoplasmic signaling molecules of Smad protein family. CellSensor SBE-bla HEK 293T cell line (Life Technologies, Carlsbad, CA), responsive to TGF-beta was used to screen Tox21 10K compound library for identification of agonists/antagonists of the Smad signaling pathway. This cell line contains a beta-lactamase reporter gene under control of the Smad binding element (SBE) stably integrated into HEK 293T cells. Also cytotoxicity of the compounds was tested in parallel by measuring the cell viability using CellTiter-Glo assay system in the same wells.
Tox21 Assay Protocol Summary: SBE-bla HEK 293T cells were dispensed at 4,000/well in 5 uL of assay medium into black wall/clear-bottom 1536-well plates using a Multidrop Combi (ThermoFisher Scientific, Waltham, MA) dispenser. After the assay plates were incubated at 37 C and 5% CO2 for an overnight, 23 nL of compounds dissolved in DMSO, positive controls or DMSO only was transferred to the assay plate by a Pintool station (Kalypsys, San Diego, CA). Compound transfer was followed by the addition of 1 uL of 0.25 ng/mL TGF-beta1 or assay buffer using two separate tips of Flying Reagent Dispenser (FRD, Aurora Discovery, San Diego, CA). The assay plates were incubated at 37 C and 5% CO2 for 5 hr. One uL of LiveBLAzer B/G FRET substrate (Life Technologies) was added using a Flying Reagent Dispenser (FRD, Aurora Discovery, San Diego, CA) and the plates were incubated at room temperature for 2 hr. Fluorescence intensity (405 nm excitation, 460 nm and 530 nm emissions) was measured using an Envision plate reader (PerkinElmer, Shelton, CT). For cytotoxicity read, 4 uL of CellTiter-Glo reagent (Promega Corporation, Madison, WI) was added to each well of the assay plates using FRD. After 30 min incubation at room temperature, the luminescence intensity was measured using ViewLux plate reader (PerkinElmer).
On the % scale 0 is the no-effect control and ±100 the full control effect.

Compared with O=C(O)c1ccccc1C(=O)OCc1ccccc1, Oc1ccccc1Cc1ccccc1O is lower in “viability change, negative = cytotoxic” value: 8.52% for the first, -14.3% for the second.

Compared with CCCCCCCCCCCCOC(C)=O, CCCCCCCCOC(C)=O is higher in “viability change, negative = cytotoxic” value: 1.27% for the first, 4.11% for the second.

Going from CC(=O)OC(C)(C)Cc1ccccc1 to CCOC(=O)CCc1ccccc1, the “viability change, negative = cytotoxic” value rises from 1.95% to 3.6%.

Going from CCCCCCCC/C=C\CCCCCCCC(=O)OC[C@@H](O)[C@H]1OC[C@H](O)[C@H]1O to CCCCCCCCCCCCC1CO1 (stereo not given), the “viability change, negative = cytotoxic” value falls from 6.51% to -1.95%.

Compared with CCCCCCCCCCCCC, CCOC(=O)CCCCCCCCC(=O)OCC is higher in “viability change, negative = cytotoxic” value: -10.8% for the first, -8.86% for the second.

First: CC(C)C(=O)c1ccccc1
Second: O=C1c2ccccc2-c2ccccc21
The “viability change, negative = cytotoxic” value of the first is lower: -1.04% for the first, 13.9% for the second.

Compared with CCOC(=O)C(C)(C)C, CC(CC(=O)O)CC(C)(C)C (stereo not given) is higher in “viability change, negative = cytotoxic” value: -1.11% for the first, -0.623% for the second.

Going from CC(=O)/C=C/c1ccco1 to Cc1cccc(C(=O)O)c1[N+](=O)[O-], the “viability change, negative = cytotoxic” value rises from 0.693% to 21.7%.

Compared with CC1(N)CCC(C(C)(C)N)CC1 (stereo not given), C1=C\CC/C=C\CC/1 is lower in “viability change, negative = cytotoxic” value: 3.07% for the first, -11.9% for the second.

First: C=COCCOCCOC=C
Second: CCCCC/C=C/CC(=O)OC
The “viability change, negative = cytotoxic” value of the first is lower: 0.758% for the first, 2.03% for the second.

Going from CC1=NN(c2ccc(S(=O)(=O)O)cc2)C(=O)C1N=Nc1ccccc1 (stereo not given) to CC(C)(c1ccc(Oc2ccc3c(c2)C(=O)OC3=O)cc1)c1ccc(Oc2ccc3c(c2)C(=O)OC3=O)cc1, the “viability change, negative = cytotoxic” value falls from 4.23% to -0.58%.

First: O=C(O)c1c(Cl)ccc(Cl)c1Cl
Second: Nc1cc(C(=O)O)ccc1Cl
The “viability change, negative = cytotoxic” value of the first is higher: 1.31% for the first, -7.85% for the second.

First: C=C(C)C(=O)OC
Second: CC(C)COC(=O)CC(C(=O)OCC(C)C)S(=O)(=O)O (stereo not given)
The “viability change, negative = cytotoxic” value of the first is lower: 2.24% for the first, 6.66% for the second.

With COc1cc(C=O)ccc1OC(=O)C(C)C the “viability change, negative = cytotoxic” value was 0.142%.

Compared with Nc1nc(=O)n([C@@H]2O[C@H](CO)[C@@H](O)[C@@H]2F)cc1I, CC(=O)OC[C@H]1O[C@@H](OC(C)=O)[C@H](OC(C)=O)[C@@H]1OC(C)=O is higher in “viability change, negative = cytotoxic” value: 4.18% [at 35.3 µM] for the first, 13% [at 35.3 µM] for the second.

First: CCS(=O)(=O)CCn1c([N+](=O)[O-])cnc1C
Second: CCOC(=O)OCC/C(SC(=O)OCC)=C(\C)N(C=O)Cc1cnc(C)nc1N
The “viability change, negative = cytotoxic” value of the first is higher: -2.22% [at 35.3 µM] for the first, -4.84% [at 35.3 µM] for the second.

First: COc1cc2c3cc1Oc1cc(ccc1O)C[C@@H]1c4c(cc(OC)c(O)c4Oc4ccc(cc4)C[C@@H]3N(C)CC2)CC[N+]1(C)C
Second: Cc1oc(=O)oc1CN1CCN(c2cc3c(cc2F)c(=O)c(C(=O)O)c2n3C(C)S2)CC1 (stereo not given)
The “viability change, negative = cytotoxic” value of the first is lower: 1% [at 35.3 µM] for the first, 8.06% [at 35.3 µM] for the second.

Going from C[C@H](CCC(=O)O)[C@H]1CC[C@H]2[C@@H]3[C@H](O)C[C@@H]4C[C@H](O)CC[C@]4(C)[C@H]3C[C@H](O)[C@]12C to CN[C@@H]1[C@@H](O)[C@@H](O[C@@H]2[C@H](O)[C@H](O[C@H]3OC(CN)=CC[C@H]3N)[C@@H](N)C[C@H]2N)OCC1(C)O (stereo not given in full), the “viability change, negative = cytotoxic” value rises from -1.86% [at 35.3 µM] to 8.1% [at 35.3 µM].

Going from Cc1ccc2c(c1)c1c3n2CCNC3CCC1 (stereo not given) to CCCCCN(CCCOC)C(=O)C(CCC(=O)O)NC(=O)c1ccc(Cl)c(Cl)c1 (stereo not given), the “viability change, negative = cytotoxic” value falls from 2.47% [at 35.3 µM] to -0.165% [at 35.3 µM].

In the case of CCOC(=O)C(=O)c1csc(NC=O)n1, the “viability change, negative = cytotoxic” value is reported as -4.53% [at 35.3 µM].

Going from Nc1ccc(/C=C/c2ccc(N)cc2S(=O)(=O)O)c(S(=O)(=O)O)c1 to O=C(O)Cc1cccc(-c2cc(CCCCCCc3ccc(O[C@H]4O[C@H](CO)[C@@H](O)[C@H](O)[C@@H]4O)c(-c4cccc(CC(=O)O)c4)c3)ccc2O[C@H]2O[C@H](CO)[C@@H](O)[C@H](O)[C@@H]2O)c1, the viability change, negative = cytotoxic rises from -0.698% [at 0.29 µM] to 10.9% [at 0.29 µM].

From PubChem BioAssay (Tox21)
